Common to all, as to assay: NCI-60 one-dose screen, 48 h (100 = growth as untreated, 0 = no growth, -100 = all killed)
One assay concerns SR leukemia. The following applies: 10 µM unless noted.
In the next assay the test system is RPMI-8226 leukemia. The following applies: 10 µM unless noted.
In a further assay the test system is OVCAR-8 ovarian. The following applies: 10 µM unless noted.
The subject of the next assay is OVCAR-5 ovarian. The following applies: 10 µM unless noted.
A further assay deals with OVCAR-4 ovarian. The following applies: 10 µM unless noted.
The next assay relates to SK-OV-3 ovarian. The following applies: 10 µM unless noted.
Another assay deals with IGROV1 ovarian. The following applies: 10 µM unless noted.
The subject of a further assay is OVCAR-3 ovarian. To be noted: 10 µM unless noted.
The next assay concerns HS 578T breast. To be noted: 10 µM.
A further assay deals with T-47D breast. To be noted: 10 µM unless noted.
A further assay deals with BT-549 breast. To be noted: 10 µM unless noted.
In a further assay the test system is MDA-MB-435 melanoma. The following applies: 10 µM unless noted.
A further assay concerns SW-620 colon. The following applies: 10 µM unless noted.
The test system of another assay is MCF7 breast. The following applies: 10 µM unless noted.
The subject of a further assay is HCT-116 colon. To be noted: 10 µM unless noted.
The next assay has as its system HCC-2998 colon. To be noted: 10 µM unless noted.
The test system of the next assay is KM12 colon. To be noted: 10 µM unless noted.
For another assay, the system named is NCI/ADR-RES ovarian. To be noted: 10 µM unless noted.

About 83,000 compounds went through this panel and 20% of them were active in at least one assay; those are over-represented in the sample as a whole.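 96-well plates, one dose, 48 hours. Percent growth reported; active if below 10.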 A number with no mark means an inactive call. Calls of active or inactive are those of the source.

Take `[O-]/[N+](=C\c1ccccc1)CC1(O)CCCCC1`: the growth in the assay with SR leukemia is 99.5%; in the assay on RPMI-8226 leukemia, 97.2%; in the assay with OVCAR-8 ovarian, 99.5%; in the assay with OVCAR-5 ovarian, 95.8%; in the assay on OVCAR-4 ovarian, 95.9%; in the assay with SK-OV-3 ovarian, 113%. For the same compound, the growth in the assay with IGROV1 ovarian is 125%; with OVCAR-3 ovarian it was 111%; in the assay on HS 578T breast it was 98.2%; in the assay on T-47D breast it was 106%; in the assay with BT-549 breast it was 111%; with MDA-MB-435 melanoma, 100%. The growth in the assay on SW-620 colon was 94.2%; with MCF7 breast it was 92.7%; in the assay with HCT-116 colon it was 117%; in the assay with HCC-2998 colon, 115%; in the assay with KM12 colon, 100%.
Regarding `CCc1ccc(Nc2ncnc3c2cnn3-c2cccc(Br)c2)cc1`, the growth with SR leukemia was 108%; in the assay with RPMI-8226 leukemia, 117%; with OVCAR-8 ovarian, 93.3%; in the assay with OVCAR-5 ovarian, 102%; in the assay on OVCAR-4 ovarian it was 105%; in the assay with SK-OV-3 ovarian it was 104%. Besides, the growth is 113% in the assay with IGROV1 ovarian; 103% in the assay with OVCAR-3 ovarian; 103% in the assay on HS 578T breast; 100% in the assay with NCI/ADR-RES ovarian; 95.8% with BT-549 breast; 98% with MDA-MB-435 melanoma. Further, the growth with SW-620 colon was 99.6%; in the assay with HCT-116 colon it was 96.1%; with HCC-2998 colon it was 98.1%; in the assay with KM12 colon it was 106%.
As to `Nc1nc(N)c2c(n1)NC(c1sc(Cl)nc1Cl)CC(c1ccc3c(c1)OCO3)=N2` (stereo unspecified), the growth in the assay on SR leukemia was 17.1%; in the assay with RPMI-8226 leukemia, 27.1%; in the assay on OVCAR-8 ovarian it was 40.5%; with OVCAR-5 ovarian it was 66.3%; with OVCAR-4 ovarian, 86%; with SK-OV-3 ovarian, 17.4%. For the same compound, the growth in the assay on IGROV1 ovarian is 34.2%; in the assay with OVCAR-3 ovarian, 10.4%; in the assay with HS 578T breast, 10.8%; with T-47D breast, 39.1%; in the assay with BT-549 breast, 27.2%; in the assay with MDA-MB-435 melanoma it was -9.34% (active). The growth in the assay with SW-620 colon is 13.2%; in the assay on MCF7 breast, 26.2%; with HCT-116 colon, 20.1%; in the assay on KM12 colon, 34.2%.
For the compound `COc1cc(C(=O)/C=C/c2cn(-c3ccccc3)nc2-c2cccc(Nc3ccnc4cc(Cl)ccc34)c2)cc(OC)c1OC`, the growth with SR leukemia is 3.48% (active); in the assay with RPMI-8226 leukemia it was 47.2%; with OVCAR-8 ovarian, 78.5%; with OVCAR-5 ovarian it was 112%; in the assay on OVCAR-4 ovarian, 127%; in the assay on SK-OV-3 ovarian, 115%. The growth with IGROV1 ovarian was 93.2%; in the assay on OVCAR-3 ovarian it was 132%; in the assay with HS 578T breast, 102%; with T-47D breast, 95.4%; with BT-549 breast it was 93.3%; with MDA-MB-435 melanoma, 66.9%. For the same compound, the growth in the assay with SW-620 colon is 99.1%; in the assay with MCF7 breast it was 71.2%; with HCT-116 colon it was 68.1%; in the assay on HCC-2998 colon it was 108%; with KM12 colon it was 93.5%.
As for `O=C(c1ccc(C(F)(F)F)c(Cl)c1)N(Cc1ccc(Cl)cc1)c1ccc(-c2cc(C(F)(F)F)[nH]n2)c(O)c1`, the growth in the assay with SR leukemia is 20%; in the assay on RPMI-8226 leukemia it was 1.58% (active); with OVCAR-8 ovarian, 11%; in the assay on OVCAR-5 ovarian, 17.3%; with OVCAR-4 ovarian, 19.9%; in the assay with SK-OV-3 ovarian it was -4.32% (active). In addition, the growth in the assay on IGROV1 ovarian is 15.2%; with OVCAR-3 ovarian, 6.9% (active); in the assay on HS 578T breast, 3.66% (active); with NCI/ADR-RES ovarian, 2.97% (active); in the assay on BT-549 breast, 14.6%; with MDA-MB-435 melanoma it was 10.1%. In addition, the growth is 17.2% in the assay on SW-620 colon, 3.75% (active) with HCT-116 colon, 13.6% with HCC-2998 colon and 10% in the assay on KM12 colon.
Turning to `COc1ccc(-c2nc3ccc(Cc4ccc5nc(-c6ccc(OC)cc6)[nH]c5c4)cc3[nH]2)cc1`, the growth in the assay with SR leukemia is 38.8%; with RPMI-8226 leukemia, 18.5%; in the assay with OVCAR-8 ovarian, 15.1%; with OVCAR-5 ovarian, 91.2%; in the assay with OVCAR-4 ovarian, 11.4%; in the assay on SK-OV-3 ovarian, 97.3%. Besides, the growth is -16.9% (active) with IGROV1 ovarian; -21.9% (active) in the assay with OVCAR-3 ovarian; 73.1% in the assay with HS 578T breast; 20.8% in the assay on T-47D breast; 84.5% in the assay with BT-549 breast; 35.3% in the assay with MDA-MB-435 melanoma. In addition, the growth in the assay on SW-620 colon was 31.2%; in the assay with MCF7 breast it was -13.5% (active); with HCT-116 colon, 39.4%; with HCC-2998 colon, 35.8%; in the assay with KM12 colon, 49.1%.
As for `COc1cc(C2CC(c3ccc(Nc4ccnc5cc(Cl)ccc45)cc3)=NN2c2ccccc2)cc(OC)c1OC` (stereo unspecified), the growth with SR leukemia is 24.8%; in the assay on RPMI-8226 leukemia, 49.7%; with OVCAR-8 ovarian, 81.2%; in the assay with OVCAR-5 ovarian, 86.4%; with OVCAR-4 ovarian it was 123%; with SK-OV-3 ovarian, 90.3%. Moreover, the growth was 106% in the assay on IGROV1 ovarian; 86.7% in the assay on OVCAR-3 ovarian; 72.4% in the assay on HS 578T breast; 67.7% in the assay on T-47D breast; 82.3% in the assay with BT-549 breast; 6.36% (active) with MDA-MB-435 melanoma. In addition, the growth was 50.2% in the assay with SW-620 colon, 48% in the assay with MCF7 breast, 54.9% in the assay with HCT-116 colon and 67.7% in the assay with HCC-2998 colon.
Turning to `CCOC(=O)c1ccccc1SC(C[N+](=O)[O-])c1ccccc1` (stereo unspecified), the growth with SR leukemia is 38.2%; in the assay with RPMI-8226 leukemia, -41.5% (active); with OVCAR-8 ovarian, 85.8%; with OVCAR-5 ovarian, 100%; in the assay on OVCAR-4 ovarian it was 89.1%; in the assay on SK-OV-3 ovarian, 117%. For the same compound, the growth in the assay on IGROV1 ovarian is 72.1%; in the assay on OVCAR-3 ovarian it was 104%; in the assay with HS 578T breast, 104%; in the assay with T-47D breast it was 60.6%; with BT-549 breast, 88.4%; with MDA-MB-435 melanoma, -58.1% (active). For the same compound, the growth was 55.8% with SW-620 colon, 1.05% (active) in the assay on MCF7 breast, 3.98% (active) in the assay with HCT-116 colon and 91.6% in the assay on KM12 colon.
